Experimental data taken from PubChem BioAssay (NCI).
This is part of a sample that, as a whole, favours compounds with a hit. Of some 83,000 tested, about 20% had one in any assay.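 Compound tested at a single concentration for 48 hours in 96-well plates; a percent growth value below 10 was scored as active.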 Unmarked numbers belong to inactive results. Calls of active or inactive are those of the source.

What was measured:
Test in all cases: NCI-60 one-dose screen, 48 h (100 = growth as untreated, 0 = no growth, -100 = all killed)
Conditions in all cases: 10 µM unless noted
[1] = tested on: NCI-H23 lung
[2] = tested on: NCI-H226 lung
[3] = tested on: NCI-H322M lung
[4] = tested on: HOP-62 NSCLC
[5] = tested on: NCI-H460 lung
[6] = tested on: HOP-92 NSCLC
[7] = tested on: NCI-H522 lung
[8] = tested on: A549/ATCC NSCLC
[9] = tested on: 786-0 renal
[10] = tested on: COLO 205 colon
[11] = tested on: DU-145 prostate
[12] = tested on: K-562 leukemia
[13] = tested on: MALME-3M melanoma
[14] = tested on: MDA-MB-231 breast
[15] = tested on: RXF 393 renal
[16] = tested on: SF-268 CNS
[17] = tested on: SF-295 CNS
[18] = tested on: SF-539 CNS
[19] = tested on: UACC-257 melanoma
[20] = tested on: M14 melanoma

Compound: CN(C)c1ccc2nc3ccc(=[N+](C)C)cc-3oc2c1
- growth [1]: 9.83% (active)
- growth [2]: 33.2%
- growth [3]: 9.08% (active)
- growth [4]: 7.12% (active)
- growth [5]: 35.3%
- growth [6]: 55.9%
- growth [7]: -37.4% (active)
- growth [8]: 30.7%
- growth [9]: 66.1%
- growth [10]: -10.3% (active)
- growth [11]: 59%
- growth [12]: 16.9%
- growth [13]: -21.8% (active)
- growth [14]: -14.6% (active)
- growth [15]: 89.6%
- growth [16]: -17.5% (active)
- growth [17]: 50.3%
- growth [18]: 7.14% (active)
- growth [19]: -30.1% (active)
- growth [20]: 3.87% (active)

Compound: COc1ccc(/C=N/NC(=O)COCC(=O)N/N=C/c2ccc(OC)cc2)cc1
- growth [1]: 107%
- growth [2]: 99.5%
- growth [3]: 113%
- growth [4]: 117%
- growth [5]: 107%
- growth [6]: 92.5%
- growth [7]: 107%
- growth [8]: 98.3%
- growth [9]: 106%
- growth [10]: 111%
- growth [11]: 113%
- growth [12]: 102%
- growth [13]: 115%
- growth [14]: 98.4%
- growth [15]: 104%
- growth [16]: 110%
- growth [17]: 97.1%
- growth [18]: 100%
- growth [19]: 96.6%
- growth [20]: 115%

Compound: Cc1cc2c(C(C)C)c(O)c(O)c(C=Nc3ccccc3[N+](=O)[O-])c2c(O)c1-c1c(C)cc2c(C(C)C)c(O)c(O)c(C=Nc3ccccc3[N+](=O)[O-])c2c1O
- growth [1]: 71.4%
- growth [2]: 82.8%
- growth [3]: 89.2%
- growth [4]: 83.4%
- growth [5]: 87%
- growth [6]: 61%
- growth [7]: 64.4%
- growth [8]: 52%
- growth [9]: 96.1%
- growth [10]: 94.7%
- growth [11]: 94.6%
- growth [12]: 34.9%
- growth [13]: 93.5%
- growth [14]: 74.4%
- growth [15]: 83.2%
- growth [16]: 73.5%
- growth [17]: 82%
- growth [18]: 97.2%
- growth [19]: 92.6%
- growth [20]: 88%

Compound: O=Cc1c(O)c2ccccc2[nH]c1=O
- growth [1]: 97.8%
- growth [2]: 88.6%
- growth [3]: 112%
- growth [4]: 102%
- growth [5]: 103%
- growth [6]: 110%
- growth [7]: 94.8%
- growth [8]: 90.1%
- growth [9]: 104%
- growth [10]: 108%
- growth [11]: 158%
- growth [12]: 111%
- growth [13]: 139%
- growth [14]: 99.6%
- growth [15]: 114%
- growth [16]: 110%
- growth [17]: 109%
- growth [18]: 97.9%
- growth [19]: 84.8%
- growth [20]: 94.4%

Compound: O=C(Oc1ccccc1Cl)c1ccc(Cl)cc1Cl
- growth [1]: 101%
- growth [2]: 102%
- growth [3]: 107%
- growth [4]: 87.9%
- growth [5]: 102%
- growth [6]: 103%
- growth [7]: 98.8%
- growth [8]: 89.3%
- growth [9]: 95.9%
- growth [10]: 104%
- growth [11]: 110%
- growth [12]: 99.6%
- growth [13]: 103%
- growth [14]: 98.3%
- growth [15]: 102%
- growth [16]: 105%
- growth [17]: 95.1%
- growth [18]: 95.6%
- growth [19]: 94.3%
- growth [20]: 98.1%

Compound: COc1cccc2c1Cc1ccccc1-2
- growth [1]: 94.9%
- growth [2]: 94.4%
- growth [3]: 114%
- growth [4]: 113%
- growth [5]: 110%
- growth [6]: 106%
- growth [7]: 103%
- growth [8]: 107%
- growth [9]: 110%
- growth [10]: 109%
- growth [11]: 106%
- growth [12]: 94.4%
- growth [13]: 117%
- growth [14]: 93.6%
- growth [15]: 97.9%
- growth [16]: 99.8%
- growth [17]: 103%
- growth [18]: 107%
- growth [19]: 102%
- growth [20]: 102%

Compound: CCOC(=O)c1ccc(NC(=O)Nc2nccs2)cc1
- growth [1]: 19.4%
- growth [2]: 19.9%
- growth [3]: 41.3%
- growth [4]: 20.6%
- growth [5]: -44.2% (active)
- growth [6]: -7.86% (active)
- growth [7]: -43.5% (active)
- growth [8]: 10.6%
- growth [9]: -7.93% (active)
- growth [10]: -82.9% (active)
- growth [11]: -26.3% (active)
- growth [12]: -3.89% (active)
- growth [13]: 39.4%
- growth [14]: 8.88% (active)
- growth [15]: -21.2% (active)
- growth [16]: 0.081% (active)
- growth [17]: 9.16% (active)
- growth [18]: -50.1% (active)
- growth [19]: 45.5%
- growth [20]: 4.57% (active)

Compound: CC1(c2ccccc2)CO1 (stereo not given)
- growth [1]: 108%
- growth [2]: 109%
- growth [3]: 125%
- growth [4]: 97.2%
- growth [5]: 115%
- growth [6]: 95.7%
- growth [7]: 99.2%
- growth [8]: 103%
- growth [9]: 102%
- growth [10]: 114%
- growth [11]: 111%
- growth [12]: 106%
- growth [13]: 118%
- growth [14]: 108%
- growth [15]: 120%
- growth [16]: 107%
- growth [17]: 110%
- growth [18]: 102%
- growth [19]: 102%
- growth [20]: 108%
